# Experimental data taken from article PMC4336329 (PLoS ONE, 2015).
# About 14,000 (4.5%) of roughly 310,000 compounds showed an effect of 50% or more. Effects have a minus sign here. The full list was thinned out, with strong results kept by preference.
# Molecular target: human ether-à-go-go-related gene (hERG) potassium channel (human, UniProt Q12809)
# Assay: primary screen, population patch clamp on CHO cells stably expressing hERG; higher = less effect of the substance
# 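Note: peak tail current of the secondary pulse compared with the same well before compound.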
# human ether-à-go-go-related gene (hERG) potassium channel, sequence (Q12809 whole entry, looked up): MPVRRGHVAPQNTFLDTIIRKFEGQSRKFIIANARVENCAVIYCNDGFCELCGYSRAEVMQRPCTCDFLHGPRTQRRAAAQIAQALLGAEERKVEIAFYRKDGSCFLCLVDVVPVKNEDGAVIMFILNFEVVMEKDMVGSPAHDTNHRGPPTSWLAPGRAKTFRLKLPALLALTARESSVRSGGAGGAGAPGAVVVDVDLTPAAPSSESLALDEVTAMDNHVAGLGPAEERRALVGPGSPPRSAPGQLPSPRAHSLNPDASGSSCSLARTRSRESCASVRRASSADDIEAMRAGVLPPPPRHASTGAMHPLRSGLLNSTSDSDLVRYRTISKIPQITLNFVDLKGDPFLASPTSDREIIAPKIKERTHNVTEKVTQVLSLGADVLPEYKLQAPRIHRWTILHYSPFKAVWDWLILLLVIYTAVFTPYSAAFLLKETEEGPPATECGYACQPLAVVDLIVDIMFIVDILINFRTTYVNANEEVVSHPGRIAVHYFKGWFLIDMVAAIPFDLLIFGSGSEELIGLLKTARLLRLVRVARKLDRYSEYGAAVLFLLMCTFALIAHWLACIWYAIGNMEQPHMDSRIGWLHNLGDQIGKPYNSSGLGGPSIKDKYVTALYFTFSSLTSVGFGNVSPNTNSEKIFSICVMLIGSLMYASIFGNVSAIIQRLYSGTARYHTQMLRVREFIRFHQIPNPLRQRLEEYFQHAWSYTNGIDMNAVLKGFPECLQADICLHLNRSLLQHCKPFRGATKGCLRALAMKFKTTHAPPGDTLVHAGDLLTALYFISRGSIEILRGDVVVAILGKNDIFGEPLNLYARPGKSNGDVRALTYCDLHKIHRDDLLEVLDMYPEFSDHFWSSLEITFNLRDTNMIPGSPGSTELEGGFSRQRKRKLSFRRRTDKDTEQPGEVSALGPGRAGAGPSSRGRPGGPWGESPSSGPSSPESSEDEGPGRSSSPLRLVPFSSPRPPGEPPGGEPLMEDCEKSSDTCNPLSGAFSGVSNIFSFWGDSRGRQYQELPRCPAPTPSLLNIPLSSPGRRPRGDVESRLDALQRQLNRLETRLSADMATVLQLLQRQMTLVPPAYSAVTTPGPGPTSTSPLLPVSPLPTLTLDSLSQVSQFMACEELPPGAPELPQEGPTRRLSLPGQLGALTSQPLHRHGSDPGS
row,SMILES,"hERG current change (%, negative = inhibition) at 10uM [%]"
1,O=C(COC(=O)C1CC2CCCC(C1)C2=O)NC(=O)c1ccc(OC(F)F)cc1 (centres unmarked),23.2
2,CCN(CC)CCCn1c2c(c(SCC(=O)Nc3cc(C)on3)nc1=O)CCC2,-2.43
3,Cc1ccc(N(CC(O)CN(C)C)S(=O)(=O)c2ccccc2)cc1.Cl (centres unmarked),-68.1
4,O=C(C[n+]1ccc(C(=O)NCc2ccccc2)cc1)c1ccc2c(c1)OCCO2.[Br-],12.9
5,Cc1ccc(C)c(N2CCN(C(=O)COc3cc(=O)n(C)c4ccccc34)CC2)c1,-32.3
6,COCCNC(=S)N1CCN(c2cccc(C(F)(F)F)c2)CC1,-12.2
7,CC1(C)Cc2c(C#N)c(NCCN3CCOCC3)nc(-c3ccccc3)c2CO1,-17.1
8,CCOc1ccc(S(=O)(=O)N2CCOCC2)cc1[N+](=O)[O-],-52.2
9,Cc1ccc(S(=O)(=O)/C(C#N)=C/c2c(N3CCN(Cc4ccccc4)CC3)nc3ccccn3c2=O)cc1,5.58
10,COc1ccc(O)c(CN2CCCC(N3CCc4ccccc4C3)C2)c1 (centres unmarked),-46.6
11,CC1CCCCN1CCCNC(=O)C1CCN(c2nnc(-n3cccc3)s2)CC1 (centres unmarked),-27.1
12,Cl.O=C(CCc1ccc(S(=O)(=O)N2CCOCC2)cc1)N1CCN(Cc2ccc3c(c2)OCO3)CC1,-34.3
13,O=C(NCC(c1cccnc1)N1CCN(c2ccc(F)cc2)CC1)c1ccco1 (centres unmarked),-47.7
14,CCc1ccc(-c2cc(C(=O)NCc3ccco3)c3ccccc3n2)s1,-9.4
15,COc1cccc(-n2c(Cc3cc(=O)[nH]c(=O)[nH]3)nnc2SCc2cccc(C(F)(F)F)c2)c1,15.8
16,O=[N+]([O-])c1ccc(C[n+]2cccc3ccc4cccnc4c32)cc1.[Br-],-62.6
17,Cc1cc(NC(=O)C(=O)NCCN2CCN(S(C)(=O)=O)CC2)ccc1Br,-21.3
18,CCOc1ccccc1N(C(=O)c1snc(C(N)=O)c1N)C(C(=O)NC1CCCC1)c1ccco1 (centres unmarked),-55
19,Cl.OCCCCNCc1cc(Br)ccc1OCc1ccccc1,-61.8
20,COC(=O)C1=C(C)N(Cc2ccccc2)C(=NCc2ccccc2)N[C@H]1c1cccc(F)c1,-11.5
21,O=C(Nc1cccnc1)c1cc([N+](=O)[O-])ccc1Cl,-0.51
22,C/C(=N/N1CCN(Cc2cccc3ccccc23)CC1)c1cccnc1,-50.1
23,CCOC(=O)N1CCN(c2c(N3CCN(c4cccc(C(F)(F)F)c4)CC3)c(=O)c2=O)CC1,-46.4
24,O=C(c1ccco1)N1CCN(Cc2cccc(F)c2)CC1,-0.928
25,COc1ccc(/C=C/C(=O)NCCCc2ccccc2)cc1,-46.8
26,CCCCOc1ccccc1C(=O)NCCCCCC(=O)O,10.3
27,CCOc1ccc(CN2CCN(CCCc3ccccc3)CC2CCO)cc1 (centres unmarked),-76

row,SMILES,"hERG current change (%, negative = inhibition) at 10uM [%]"
1,O=C(C1CCN(c2ccc(N3CCOCC3)nn2)CC1)N1CCN(c2ccc(F)cc2)CC1,-47.4
2,Cc1ccc(-n2cc(CN3CCNC(=O)CC3)c(-c3cccc(C)c3)n2)cc1,-0.817
3,CCc1cccc(NC(=S)N(CCN(C)C)C(C)c2ccncc2)c1 (centres unmarked),-44
4,C=CCn1c(CNC(=O)c2cccs2)nnc1SCC(=O)c1ccc(Br)cc1,-19.3
5,CN(C)CCNc1ccc(Cl)cc1[N+](=O)[O-],-18.7
6,COc1ccc(-c2csc(N(CCCN3CCOCC3)C(=O)c3ccco3)n2)cc1.Cl,-32.4
7,CCOC(=O)c1ccc(Oc2nc(OC)nc(N(C)C)n2)cc1,6.27
8,CCc1ccc(NC(=O)[C@@H](NC(=O)[C@@H]2Cc3ccccc3CN2)C(C)CC)cc1 (some centres unmarked),-13.6
9,Cc1cccc(C)c1NC(=O)CN(C)C(=O)c1cccc(NS(=O)(=O)c2ccccc2)c1,-4.78
10,CCc1cc2c(N3CCN(c4ccccc4)CC3)ncnc2s1,-43.5
11,Cc1nnc2ccc(-c3ccc(NS(=O)(=O)c4ccc(F)cc4F)cc3)nn12,-25.2
12,O=C(N/N=C/c1ccc(-c2ccccc2[N+](=O)[O-])o1)c1cncc(Br)c1,-6.97
13,CN(C)CC(O)CN(c1ccccc1)c1ccccc1 (centres unmarked),-54
14,Cc1ccc(C)c(S(=O)(=O)N2CCN(C(=O)CCNC(=O)c3ccc(Br)cc3)CC2)c1,-33.4
15,CCOc1ccccc1-n1c(CN2CCN(C(=O)c3ccco3)CC2)nc2ccccc2c1=O,-26.2
16,CC[n+]1c(/C=C/c2ccc(OC(C)=O)c(OC)c2)ccc2ccccc21.[I-],-4.85
17,Cc1cccc(NC(=O)Nc2ccccc2[N+](=O)[O-])n1,16.7
18,CCCCc1ccc(NC(=O)CSc2nc(=O)n(CCCN3CCOCC3)c3c2CCC3)cc1,-64.5
19,CCCNc1c(NS(=O)(=O)c2ccc(C)cc2C)c(=O)oc2ccccc12,-52.2
20,COC(=O)C1=C(C)N=C2SCCC(=O)N2C1/C=C/c1ccccc1 (centres unmarked),-16.8
21,COc1ccc(CNc2nc3ccccc3n2C(C)C)cc1,-18.7
22,CCOC(=O)N1CCC(n2c(SCC(=O)NCCC3=CCCCC3)nc3ccccc3c2=O)CC1,-59.3
23,Nc1nc(SCc2ccc(Cl)c(Cl)c2)n[nH]1,10.4
24,COc1ccc(NS(=O)(=O)c2cccc(Cl)c2)cc1S(=O)(=O)N1CCCCC1,7.81
25,Cc1ccc(N/C(N)=N/c2nc(C(F)(F)F)cc(C(F)(F)F)n2)cc1,18.9
26,COc1ccc(OC)c(S(=O)(=O)NCC(c2ccc3c(c2)OCO3)N2CCOCC2)c1 (centres unmarked),-28.4
